From the supplement of paper PMC6555819

System: VDR:RXRa (NR concentration 270 nM, RXRa partner concentration 90 nM)
Test: PBM binding z-score (relative to random genomic background probes); higher = stronger binding; sequences stand for … in GC…GCGATTGACAGCGTAGAATGAAGG
Method: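 Protein-binding microarray (Agilent 4x180K custom design, double-stranded 60-nt probes: 5' GC cap, 34-nt variable region, 24-nt constant primer region; full probe sequence given). Purified or IVT nuclear receptor:RXRα heterodimers (3:1 NR:RXRα, mostly 270:90 nM) or homodimers were incubated for 1 h in PBS with 2% milk and no ligand, then detected with Alexa488 antibodies. Fluorescence from o1-orientation probes (~5 replicates averaged) was converted to z-scores against 500 random hg19 background probes. Variable regions are seed direct-repeat (DR0–DR5) sites, all their single-nucleotide variants and half-site ablations.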

Sequence | PBM binding z-score
CAAACTAGGTCACAGAGGTCAAACTCCGTGCGTA | 8.03
CCTGCTAGTTCATGGTCAGCTAATCTACAGTATG | 0.708
CCTGGCAGGCCAGGGTCACTCAAGCATTTCGCTT | 2.52
TTACCGAGGTGAAAGGTCGTTGATGCACGCCTTG | 3.72
CCTTGCGGGTCACTGACAGGTTATAGCATTTGGA | 3.13
CCGACTGGGTCAAAGGTTACCATACTCAGTACGA | 4.41
CTATGTAGCTTAAGGGGGTCATTCAGTTTGAAAG | 6.4
CCTTACGGGTCACTCAAGGTTATAGCATCGGAGT | 5.32
CTATGTAGGTTAAGAGGGTCATTCAGTTTGAAAG | 6.27
CCTAGTTGGTCAGGGGGTCACACACCGGATATGA | 4.94
CGTCCAAGGTCAACGCTAGGTCAGTGAAAGCATT | 5.09
GGAACGGGGGCAAGTTGATAGCAGAGTTTGATGG | 3.44
CGAACTAGGTCGAAGGACAGTGAAAGGCGACGTA | -0.183
GATACAGGGTGAGCTAGAGGCCAGAGTATGGAAA | -0.523
CCGAGTAGGTTACGAGTGGGCATTCAGTGCGAAT | -0.217
CAAACTAGGTCAAGAGGTCAAAGGCCGCTTCCCG | 5.83
TCTAGCTGGTCACGGAGGTCACACACGACGGGTA | 6.05
ATCGAAAGGTCGAGTTGAGTATAGAGAAAGGGAA | 3.04
CGAACTAGGTCACCATGACAGTGAAGAGGTTGGA | 1.78
CTATGTAGGTTAAGGGGTTCATTCAGTTTGAAAG | 7.62

Sequence | PBM binding z-score
TCTAGTTGGTCAAAGGTCAAACACTCGAAATGCG | 5.41
ATATGTAGCTTAAGGGTCATTCAGGTTGGTTCGC | 5.26
CGTCCAAGGTCAGAGAGGTCAGTGACTGCCGAGT | 7.27
CGAACTAGGTCAACGACAGTGAATCTCCGCACGC | 1.27
GATACAGGGTCAACTAGAGGCCAGAGTATGGAAA | 4.98
TCGAGTAGGATACGGGGGCATTCAGGGATGAAGA | 2.49
CAAACTAGGTCACAGAGGTCGAAGTCCGTGCGTA | 6.75
CTCGAAAGGTCAGTTGAGGTGAGTATACGGATAA | 4.7
CTAACTAGGTCACCGGAAGGTCAAAGTCCGCATG | 6.08
CGAACTAGCTCAAAGGACAGTGAAAGGCGACGTA | -0.564
CCGAGTAGGTTACGAGGGGGCATTCCGTGCGAAT | 4.84
TCCAGTAGGTTACGGGGGCATTCAGGGATGAAGA | 4.04
CCTACTGGGCCAAGGTCATTGCTCAGTCAAAGCA | 3.19
CTATGCAGGTTAAGGGGGTCATTCAGTTTGAAAG | 7.5
TCGAGTCGGTTACGGGGGCATTCAGGGATGAAGA | 2.73
CGAACTAGGTCAAAGGACTGTGAAAGGCGACGTA | 1.14
CGAACTAGGTCACCAGGACGGTGAAGAGGTTGGA | 1.77
ATCTAAAGGTCGAAGGTGAGTATACCCACCCGAA | 2.95
CTATGTAGGTTAAGGGGGTTATTCAGTTTGAAAG | 5.71
CCTACTGGGCCATCAGGTGATTGATATCAACGTT | -0.317
